Measurements reported in PubChem BioAssay AID1259418 (Broad Institute, 2018).
Screen size: about 3,400 compounds; about 840 (25%) were called active. Inconclusive results (about 11%) are left out. These entries were drawn from the full list. Entries with a potency or affinity are not part of this list. Unmarked numbers belong to inactive results.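 The calls were made as follows: active = fitted half-maximal concentration of signal decrease at or below twice the sample's top tested concentration; inconclusive = flat curve between -70 and -30 percent, or poor fit; inactive = flat within 30 percent, signal rise, or potency above limit.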

Experiment: inhibitors of Toxoplasma growth in IFN-γ-primed HeLa – cell-based, ME49Luc, luciferase, 72 h, dose response (AID 1259418)
Conditions: T. gondii ME49Luc in IFN-y HeLa, hits give low values, -100% = high-dose IFN-γ control wells; at 19.5 µM unless noted

SMILES	max activity
CN1C(=O)c2cc(NC(=O)Cc3cccs3)ccc2OC[C@H]2O[C@@H](CC(=O)NCc3ccc(-c4ccccc4)cc3)CC[C@@H]21	-7.79% [at 1.2 µM]
Cc1ccc(CNC(=O)Nc2ccc(-c3nc(-c4ccccc4)co3)cc2)cc1	90.3% [at 10 µM]
Cc1oc(-c2ccccc2)nc1Cn1nnc(-c2nc(-c3ccccc3Br)no2)c1C	-8.57% [at 0.35 µM]
CC(=O)O[C@H]1C[C@@H](OC(C)=O)C(C)(C)C2C[C@@H](OC(C)=O)[C@@]3(C)C4=CC(=O)O[C@@H](c5ccoc5)[C@]4(C)CCC3[C@]21C (some centres undefined)	-9.83% [at 5 µM]
Cc1ccc(CNC(=O)Nc2ccc(-c3nc(-c4ccc(C)cc4C)co3)cc2)cc1	14.7% [at 0.16 µM]
CCCCC(=O)Nc1ccc(-c2nc(-c3cc(C)ccc3C)co2)cc1	-7.17% [at 5 µM]
N#Cc1ccc(-c2ccc([C@H]3[C@@H](CO)N4C(=O)CNC[C@@H]34)cc2)cc1	52.5%
O=C1CNC[C@@H]2[C@H](c3ccc(C#Cc4cccnc4)cc3)[C@@H](CO)N12	42.6%
O=C1CNC[C@@H]2[C@H](c3ccc(C#Cc4cccnc4)cc3)[C@H](CO)N12	36.8%
O=C1CC2C(CCN2Cc2ccc(F)cc2)N1CCN1CCOCC1 (centres undefined)	15.6% [at 10 µM]
Cc1ccc(-c2coc(-c3ccc(NC(=O)c4sccc4C)cc3)n2)c(C)c1	14.5%
COC[C@H](N)C(=O)N1CCC(Cc2nnc(SC)n2C)CC1	32.3%
Cc1nc(Cn2cnc(-c3nc(C(=O)NCc4cc(F)cc(F)c4)c4ccccn34)c2)cs1	-10.1%
Cc1ccc(C)c(-c2coc(-c3ccc(NC(=O)Nc4cccc(F)c4)cc3)n2)c1	9.94% [at 2.6 µM]
CC(C)Oc1ccc(NC(=O)c2nc3c(n2C(C)C)CCN(C(=O)c2ccccc2)C3)cc1	-6.92% [at 2.6 µM]
Cc1ccc(-c2nc(Cn3nnc(-c4nc(-c5cccc(C(F)(F)F)c5)no4)c3C)c(C)o2)cc1	13.1%
CCOC(=O)CSC1=Nc2ccccc2C2=NC(CC(=O)NCc3ccccc3OC)C(=O)N12 (centres undefined)	-7.6% [at 0.68 µM]
Cc1cccc(-c2nc(Cn3nnc(-c4nc(-c5cccnc5)no4)c3C)c(C)o2)c1	-5.69% [at 2.6 µM]
O=C(Nc1ccc(-c2nc(-c3ccccc3)co2)cc1)c1ccc(F)cc1	21.2% [at 1.35 µM]
O=C(Nc1ccc(-c2nc(-c3ccccc3)co2)cc1)c1ccc(Cl)cc1	21.8% [at 5 µM]
O=C(Nc1ccc(-c2nc(-c3ccccc3)co2)cc1)c1ccccc1	74.5%
Cc1ccc(-c2coc(-c3ccc(NC(=O)c4cccc(F)c4)cc3)n2)cc1	42.3%
COc1ccc(-c2nc(Cn3nnc(-c4nc(-c5cccc(Cl)c5)no4)c3C)c(C)o2)cc1	-6.44% [at 0.35 µM]
Cc1nc(CCNC(=O)C2CCN(S(=O)(=O)c3cc(F)ccc3F)CC2)cs1	21.6% [at 2.6 µM]
Cc1ccc(C(=O)Nc2c(C(=O)N3CCN(c4ccccn4)CC3)[nH]c3ccccc23)cc1	-27.2%

SMILES	max activity
O=C(Cc1cccc(F)c1)Nc1ccc(-c2nc(-c3ccccc3)co2)cc1	16.9% [at 2.6 µM]
Cc1ccc(-c2nc(Cn3nnc(-c4nc(-c5ccc(F)cc5)no4)c3C)c(C)o2)cc1	22%
CCCC(=O)Nc1ccc(-c2nc(-c3cc(C)ccc3C)co2)cc1	-11.6% [at 1.35 µM]
COCC12CCCOC1CCN(S(=O)(=O)c1cn(C)cn1)C2 (centres undefined)	18.3%
COC[C@@H]1CCC[C@]12CN(S(=O)(=O)c1cccs1)CCO2	-9.83% [at 0.6 µM]
CCSc1ccc(-c2sc(-c3ccc(F)cc3)nc2C)nn1	31.6%
Cc1ccc2[nH]c(C(=O)NCc3ccccn3)c(NC(=O)c3ccc(Cl)cc3)c2c1	27.1% [at 0.35 µM]
Cc1ccc2[nH]c(C(=O)NCc3cccnc3)c(NC(=O)c3ccc(Cl)cc3)c2c1	-12% [at 10 µM]
Cc1ccc2[nH]c(C(=O)N3CCN(c4ccccn4)CC3)c(NC(=O)c3ccc(F)cc3)c2c1	-13.6%
Cc1ccc(C(=O)Nc2c(C(=O)NCc3ccccn3)[nH]c3ccccc23)cc1	-2.99% [at 0.35 µM]
O=C(Nc1c(C(=O)NCc2ccccn2)[nH]c2ccccc12)c1ccc(Cl)cc1	9.23% [at 1.35 µM]
Cc1cccc(C(=O)Nc2c(C(=O)NCc3ccccn3)[nH]c3ccc(C)cc23)c1	14.8% [at 10 µM]
Cc1ccc(C(=O)Nc2c(C(=O)NCc3cccnc3)[nH]c3ccc(C)cc23)cc1	54.9% [at 2.6 µM]
Cc1cccc(C(=O)Nc2c(C(=O)NCc3cccnc3)[nH]c3ccc(C)cc23)c1	28.1% [at 5 µM]
Cc1ccc2c(c1C)-n1cccc1C1(CCN(C(=O)Cc3cccs3)CC1)N2	6.55% [at 0.16 µM]
COc1ccc(-c2nc(Nc3cccc(Cl)c3C)c3ccccc3n2)cc1	25.3%
Cc1ccc(-c2coc(-c3ccc(NC(=O)Nc4cccc(Br)c4)cc3)n2)cc1	22.7% [at 0.16 µM]
Cc1ccccc1-c1noc(-c2nnn(Cc3nc(-c4cccc(Cl)c4)oc3C)c2C)n1	-11.4% [at 0.16 µM]
Cc1cc(C2CCCN2Cc2cn(C(C)C)c3ccccc23)on1 (centres undefined)	5.01%
Cc1noc(C)c1C1CCCN1Cc1cn(C(C)C)c2ccccc12 (centres undefined)	17.5% [at 10 µM]
Clc1ccc(CSc2nc(NC3CCCCC3)c3ccccc3n2)cc1	26.1% [at 2.6 µM]
CC(C)c1ccc(S(=O)(=O)N2CCC3(CC2)NCCN=C3NC2CCCCCC2)cc1	17.1% [at 0.16 µM]
CC(C)c1ccc(S(=O)(=O)N2CCC3(CC2)NCCN=C3NC2CCCCC2)cc1	20% [at 0.16 µM]
CC(C)c1ccc(S(=O)(=O)N2CCC3(CC2)NCCN=C3NC2CCCC2)cc1	-14.4% [at 10 µM]
Cc1ccc(-c2coc(-c3ccc(NC(=O)Nc4ccc(Cl)cc4)cc3)n2)cc1	13.9% [at 0.16 µM]

SMILES	max activity
Cc1ccc(C)c(-c2coc(-c3ccc(NC(=O)Nc4ccc(C)c(F)c4)cc3)n2)c1	15%
CCc1ccccc1Nc1ncnc2c1cnn2-c1ccc(OC)cc1	48.9%
Clc1ccc(-c2nc(N3CCN(c4ccccn4)CC3)c3ccccc3n2)cc1	-23.4% [at 1.35 µM]
COc1ccc(-c2nc(NCc3cccc(OC)c3)c3ccccc3n2)cc1	17.2%
CCc1ccccc1NC(=O)N1CCN(Cc2nc(-c3ccc(C)cc3)oc2C)CC1	29.1% [at 10 µM]
COc1ccc(-c2nc3c(s2)CN(C(=O)Nc2ccc(Cl)cc2)CC3)cc1OC	10.2% [at 0.16 µM]
CCOC(=O)CSC1=Nc2ccccc2C2=NC(CC(=O)NC3CCCCC3)C(=O)N12 (centres undefined)	-18.7% [at 10 µM]
O=C1CCc2cc(S(=O)(=O)NCCC(c3ccccc3)c3ccccc3)cc3c2N1CCC3	9.16%
CC1Cc2ccccc2N1S(=O)(=O)c1cc2c3c(c1)CCC(=O)N3CCC2 (centres undefined)	-11.1% [at 0.35 µM]
O=C1CCc2cc(S(=O)(=O)N3CCC(Cc4ccccc4)CC3)cc3c2N1CCC3	11.4% [at 1.35 µM]
O=C1CCc2cc(S(=O)(=O)NCc3cccs3)cc3c2N1CCC3	24.5%
O=C1CCc2cc(S(=O)(=O)N3CCCc4ccccc43)cc3c2N1CCC3	-12% [at 0.35 µM]
O=C1CCc2cc(S(=O)(=O)NCc3ccccc3Cl)cc3c2N1CCC3	22.6% [at 2.6 µM]
Cc1ccc(C2=NC3(CCN(CC(=O)Nc4c(C)cccc4C)CC3)NC2=O)cc1	10.4% [at 0.16 µM]
COc1ccc2c(c1)NC1(CCN(C(=O)CCC3CCCC3)CC1)c1cccn1-2	10.2% [at 0.16 µM]
COc1ccc(C)cc1NC(=O)N1CCc2nc(-c3ccc(C)cc3)sc2C1	-14.6% [at 0.16 µM]
CCOc1ccc(CCNc2nc(-c3ccc(OC)cc3)nc3ccccc23)cc1	-9.19% [at 0.35 µM]
CCc1cc2c(N3CCC(C(N)=O)(N4CCCCC4)CC3)ncnc2s1	-27.2%
CCOC(=O)CCNC(=O)Nc1ccc(-c2nc(-c3ccccc3)co2)cc1	-13.1% [at 1.35 µM]
COC(=O)c1ccc(NC(=O)COc2nc(C)nc3ccccc23)cc1	16% [at 2.6 µM]
O=C(c1ccco1)N1CCC2(CC1)Nc1cc(F)ccc1-n1cccc12	7.86% [at 0.16 µM]
O=C(c1ccco1)N1CCN(c2nc(-c3ccc(Cl)cc3)nc3ccccc23)CC1	16.5% [at 0.35 µM]
Cc1ccc2c(c1C)-n1cccc1C1(CCN(C(=O)c3ccc(Cl)cc3)CC1)N2	-11.9% [at 0.16 µM]
O=C(CC1Nc2c3ccccc3nc(=S)n2C1=O)NCCC1=CCCCC1 (centres undefined)	25.3% [at 0.68 µM]
